SW480 rereplic: inducers of DNA re-replication in SW480 colon cancer cells; 340,000 compounds, 1.8% hits; SW480 DNA re-replication, Hoechst DNA content imaging, 48 h; Potency, µM (doses to about 46.1 µM), without a hit: at the highest dose re-replication activation, most hits filed as activators; AID 624297; further: % of control where 0% means no effect; nearly all actives have a fitted effect of over 55% in size
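250 cells/well; 23 nL cpd via pin tool; 48 hr, 37 C, 5% CO2; Hoechst 40 min; imager read of total nuclear intensity, ex 405/em 500-530 nm.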
MCF10A rerep: inducers of DNA re-replication in MCF 10A breast cells | MCF 10A DNA re-replication, Hoechst nuclear intensity, 48 h | Potency, µM (top dose mostly 46.1 µM), without a hit: at the top dose activity, positive = re-replication, hits mostly activators | 350,000 compounds, 2.9% hits | AID 624296; further: % of control where 0% means no effect; nearly all actives have a fitted effect of over 50% in size
KB-V1 cytotox: kills drug-selected multidrug resistant KB-V1 cells | KB-V1 MDR cells viability, CellTiter-Glo, 72 h | Potency, µM (doses to about 46.1 µM), most hits filed as cytotoxic | 400,000 compounds, 3.4% hits; further: on the % scale 0 is the no-effect control and ±100 the full control effect; nearly all actives have a fitted effect of over 60% in size
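Readout: CellTiter-Glo luminescence, 10 min after addition. Cells: KB-V1 MDR subline, 72 h at 37 degrees C with compound. Analysis: corrected, normalized data fitted to concentration-effect curves.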
HT1080 IDH1KD tx: kills HT-1080 cells with IDH1 knockdown. HT-1080 IDH1 knockdown viability, ATP luminescence, 48 h. Potency, µM (top dose mostly 46.1 µM), for inactives: at the highest dose activity, negative = toxicity, most hits filed as cytotoxic. 360,000 compounds, 2% hits. AID 686971;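 further: 0% = DMSO wells and -100% = cell-free medium wells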
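% activity derives from luminescence (CellTiter-Glo), normalised to DMSO and no-cell wells. HT-1080-IDH1KD cells, 750/well, had 48 h compound exposure at 37 °C.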
HT1080-NT tox: kills 2HG-producing HT-1080-NT fibrosarcoma cells | Potency, µM (series often up to 46.1 µM), inactives show at the top dose activity, negative = less viability, usual class: cytotoxic | HT-1080-NT fibrosarcoma viability, CellTiter-Glo ATP luminescence, 48 h | 360,000 compounds, 1.6% hits;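 further: NT is the 2HG producing partner of a matched IDH1 knockdown line; 0% = DMSO-treated cells and -100% = media-only wells without cells; nearly all actives have a fitted effect of over 55% in size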
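Compounds were tested in concentration-response format on HT-1080-NT cells for 48 hours at 37 degrees C. Cell viability came from CellTiter-Glo luminescence; curves were classified by r2, response magnitude and activity.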
KB-3-1 tox: kills parental KB-3-1 adenocarcinoma cells; KB-3-1 viability, CellTiter-Glo ATP luminescence, 72 h; Potency, µM (series often up to 46.1 µM), usual class: cytotoxic; 400,000 compounds, 1.4% hits; AID 1347075; further: on the % scale 0 is the no-effect control and ±100 the full control effect; nearly all actives have a fitted effect of over 60% in size
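Parental KB-3-1 adenocarcinoma cells in phenol-red-free DMEM with 10% FBS were pin-treated with compounds at several concentrations, incubated 72 h at 37 °C, and viability read by CellTiter-Glo luminescence; concentration-effect curves were fitted after normalization.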
An asterisk follows results filed as active. A selection: hits, their analogues and other compounds. The true share with any hit is near 8%. The call rests on the fitted dose curve; in most records, active means well fitted curve in the direction sought with a large enough effect; inconclusive means small, poorly fitted or top-dose-only effect, or another doubt; inactive means no such curve, though single readings can be large; an effect the other way counts as inactive or inconclusive. Potency means the concentration at half of the fitted maximal effect.

How did COC(=O)CC1COc2ccccc2N1S(=O)(=O)c1ccc(Br)cc1 (stereo not given) do in these assays?
SW480 rereplic: 10.3µM*; MCF10A rerep: 28.3%; KB-V1 cytotox: inconclusive; HT1080 IDH1KD tx: 7.8%; HT1080-NT tox: -10.3%; KB-3-1 tox: inactive

Results for COc1ccc(-n2ccn3c(CCC(=O)N4CCN(c5cccc(C)c5C)CC4)nnc3c2=O)cc1 ?
SW480 rereplic: -6.0%; MCF10A rerep: -0.7%; KB-V1 cytotox: inactive; HT1080 IDH1KD tx: 6.3%; HT1080-NT tox: 4.6%; KB-3-1 tox: inconclusive

What do the screens show for `Cc1ccc(CN2C(=O)N/C(=C\c3ccc(N4CCOCC4)cc3)C2=O)cc1`?
SW480 rereplic: 14.6µM*; MCF10A rerep: 15.5%; KB-V1 cytotox: inactive; HT1080 IDH1KD tx: 2.3%; HT1080-NT tox: 6.2%; KB-3-1 tox: inactive

How did O=C(/C=C/c1ccccn1)c1cc(Cl)cc(Cl)c1O do in these assays?
SW480 rereplic: 16.4µM*; MCF10A rerep: 20.6µM*; KB-V1 cytotox: inconclusive; HT1080 IDH1KD tx: inconclusive; HT1080-NT tox: 16.4µM*; KB-3-1 tox: inconclusive

How did COc1ccc(C(=O)ON=C2C=C(C)C(=O)C(C)=C2)cc1 do in these assays?
SW480 rereplic: inconclusive; MCF10A rerep: 5.5%; KB-V1 cytotox: inactive; HT1080 IDH1KD tx: 10.2%; HT1080-NT tox: 7.8%; KB-3-1 tox: inactive

How did C/C(Cl)=C\Cn1c(NCCc2ccccc2)nc2c1c(=O)n(C)c(=O)n2C do in these assays?
SW480 rereplic: 21.1%; MCF10A rerep: 18.4µM*; KB-V1 cytotox: inconclusive; HT1080 IDH1KD tx: 11.5%; HT1080-NT tox: -0.6%; KB-3-1 tox: inactive

What do the screens show for `COc1cc(CN2CCN(Cc3c[nH]c4ccccc34)CC2CCO)cc(OC)c1` (stereo not given)?
SW480 rereplic: 0.9%; MCF10A rerep: 0.2%; KB-V1 cytotox: inactive; HT1080 IDH1KD tx: -16.9%; HT1080-NT tox: -14.8%; KB-3-1 tox: inactive

How did CCN(CC)c1ccc(/C=N/Nc2nc3ccccc3[nH]2)c(O)c1 do in these assays?
SW480 rereplic: 2.06µM*; MCF10A rerep: 18.4µM*; KB-V1 cytotox: inactive; HT1080 IDH1KD tx: 6.51µM*; HT1080-NT tox: 8.2µM*; KB-3-1 tox: inconclusive

Results for CCCN1CNc2c(c(=O)[nH]c(=S)n2CCc2cccc(OC)c2)C1 ?
HT1080 IDH1KD tx: 3.5%; HT1080-NT tox: 11.0%

Results for CCC1(c2ccccc2)ON(c2c(Br)cccc2Br)C1=O (stereo not given) ?
SW480 rereplic: inconclusive; MCF10A rerep: 11.6µM*; KB-V1 cytotox: inconclusive; HT1080 IDH1KD tx: 18.4µM*; HT1080-NT tox: inconclusive; KB-3-1 tox: inactive

Results for CCOC(=O)c1c(NC(=O)CN2C(=O)NC3(CCC(C)CC3)C2=O)sc(C)c1-c1ccc(C)cc1 (stereo not given) ?
SW480 rereplic: -6.0%; MCF10A rerep: 3.7%; KB-V1 cytotox: inactive; HT1080 IDH1KD tx: -0.4%; HT1080-NT tox: -5.1%; KB-3-1 tox: inactive

What do the screens show for `O=C(Nc1ccc(-c2nc3ccccc3s2)cc1)c1cc(-n2cnnc2)ccc1Cl`?
SW480 rereplic: 1.1%; MCF10A rerep: 2.2%; KB-V1 cytotox: inactive; HT1080 IDH1KD tx: 11.2µM*; HT1080-NT tox: 10µM*; KB-3-1 tox: inconclusive

How did O=C(c1ccccc1)N1N=C(c2ccccc2)CC1c1ccccc1O (stereo not given) do in these assays?
SW480 rereplic: inconclusive; MCF10A rerep: inconclusive; KB-V1 cytotox: inactive; HT1080 IDH1KD tx: 25.9µM*; HT1080-NT tox: 23.1µM*; KB-3-1 tox: inactive

What do the screens show for `Cc1cc(C)c(CN2CCN(CCCn3cnc(C(=O)Nc4ccc(C)c(C)c4)n3)CC2)c(C)c1`?
SW480 rereplic: 7.31µM*; MCF10A rerep: inconclusive; KB-V1 cytotox: inactive; HT1080 IDH1KD tx: inconclusive; HT1080-NT tox: inconclusive; KB-3-1 tox: inactive

What do the screens show for `CC(=O)Nc1cccc(C(=O)NCc2ccc3c(c2)CCN3C(=O)c2ccc(F)cc2)c1`?
KB-V1 cytotox: inactive; KB-3-1 tox: inactive

Results for CCOC(=O)c1cnn2c(C(F)(F)F)cc(-c3ccco3)nc12 ?
SW480 rereplic: 16.2%; MCF10A rerep: -0.3%; KB-V1 cytotox: inactive; HT1080 IDH1KD tx: 0.1%; HT1080-NT tox: -1.3%; KB-3-1 tox: inactive

How did CCOC(=O)c1sc(/N=C/c2c(O)ccc3ccccc23)cc1C do in these assays?
SW480 rereplic: -10.3%; MCF10A rerep: 14.6µM*; KB-V1 cytotox: inactive; HT1080 IDH1KD tx: -13.5%; HT1080-NT tox: 1.9%; KB-3-1 tox: inactive

What do the screens show for `O=C(CSc1ccccc1)N/N=C/c1ccccc1O`?
SW480 rereplic: inconclusive; MCF10A rerep: 10.4%; KB-V1 cytotox: inactive; HT1080 IDH1KD tx: 8.2µM*; HT1080-NT tox: inconclusive; KB-3-1 tox: inactive

Results for CCNC(=S)NNC(=O)c1csc2c1CCCC2 ?
SW480 rereplic: -3.4%; MCF10A rerep: 19.1%; KB-V1 cytotox: 25.9µM*; HT1080 IDH1KD tx: inconclusive; HT1080-NT tox: -25.4%; KB-3-1 tox: inactive

How did FC(F)(F)c1ccc(C2NCCc3sccc32)cc1 (stereo not given) do in these assays?
SW480 rereplic: 1.1%; MCF10A rerep: -4.5%; KB-V1 cytotox: inactive; HT1080 IDH1KD tx: -11.2%; HT1080-NT tox: -4.1%; KB-3-1 tox: inactive

Results for COc1ccccc1NC(c1cccnc1)c1ccc2cccnc2c1O (stereo not given) ?
SW480 rereplic: inconclusive; MCF10A rerep: inconclusive; KB-V1 cytotox: inconclusive; HT1080 IDH1KD tx: inconclusive; HT1080-NT tox: -15.2%; KB-3-1 tox: inactive

Results for O=C(Cc1ccccc1)N[C@@H]1c2ccccc2CC[C@@H]1OCc1ccccc1 ?
SW480 rereplic: -2.4%; MCF10A rerep: inconclusive; KB-V1 cytotox: inactive; HT1080 IDH1KD tx: -3.7%; HT1080-NT tox: 0.3%; KB-3-1 tox: inactive

What do the screens show for `O=C(NCC(=O)N1CCN(S(=O)(=O)c2ccc3c(c2)OCCO3)CC1)c1ccccc1F`?
SW480 rereplic: -13.2%; MCF10A rerep: -1.2%; KB-V1 cytotox: inactive; HT1080 IDH1KD tx: -1.5%; HT1080-NT tox: -2.8%; KB-3-1 tox: inactive

What do the screens show for `COc1ccc(C2(C)NC(=O)N(CC(=O)Nc3ccc(-c4nc5ccc(C)cc5s4)cc3)C2=O)cc1` (stereo not given)?
SW480 rereplic: inconclusive; MCF10A rerep: 18.4µM*; KB-V1 cytotox: inactive; HT1080 IDH1KD tx: -7.5%; HT1080-NT tox: 2.0%; KB-3-1 tox: inactive

Results for CC(=O)Nc1cccc(NC(=O)c2c(-c3ccccc3Cl)noc2C)c1 ?
SW480 rereplic: -0.3%; MCF10A rerep: inconclusive; KB-V1 cytotox: 16.4µM*; HT1080 IDH1KD tx: -12.0%; HT1080-NT tox: -6.9%; KB-3-1 tox: inactive

What do the screens show for `CCOC(=O)c1cc2occc2n1CC(=O)N1CCCc2ccccc21`?
SW480 rereplic: -2.5%; MCF10A rerep: 8.9%; KB-V1 cytotox: 16.4µM*; HT1080 IDH1KD tx: -4.0%; HT1080-NT tox: -4.4%; KB-3-1 tox: inactive
